# Experimental data reported in PubChem BioAssay AID1345085 (National Center for Advancing Translational Sciences (NCATS), 2018).
# Inconclusive results are not listed. A call without a number means that no potency is given here. Calls of active or inactive are those of the source. The call rests on the fitted dose curve; in most records, active means well fitted cell-killing curve with a large enough effect; inconclusive means small, poorly fitted or top-dose-only effect, or effect the other way; inactive means no such curve, though single readings can be large or run the other way.
# Test system: Jar
# Assay: Confirmatory qHTS for gynecologic anti-cancer compounds from libraries of approved drugs and bioactive compounds; further: nearly all actives have a fitted effect of over 55% in size
# Conditions: gynecologic cancer cell panel viability, ATPlite luminescence, 48 h; series mostly up to 57.6 µM
# Outline: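 IC50 values derive from an ATPlite ATP-content luminescence assay following 48 h treatment at 37 C. Each compound ran as an 11-concentration, threefold series (57.5 uM to 0.977 nM); HEK 293T served as control line for selectivity index.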
# Potency means the concentration at half of the fitted maximal effect.
row,Structure (SMILES),Potency
1,CCC(=O)O[C@H]1CC[C@H]2[C@@H]3CCC4=CC(=O)CC[C@]4(C)[C@H]3CC[C@]12C,inactive
2,Cc1sc2c(c1C)C(c1ccc(Cl)cc1)=NC(CC(=O)OC(C)(C)C)c1nnc(C)n1-2 (configuration not stated),5440 nM (active)
3,C=C(C)[C@H]1Cc2c(ccc3c2O[C@@H]2COc4cc(OC)c(OC)cc4[C@@H]2C3=O)O1,34.3 nM (active)
4,O=C(O)Cc1ccccc1,inactive
5,C[C@H]1CCC/C=C/C2C[C@H](O)C[C@H]2[C@H](O)/C=C/C(=O)O1 (some centres not stated),432 nM (active)
6,C[C@]12CC[C@H]3[C@@H](CCC4=CC(=O)CC[C@@H]43)[C@@H]1CC[C@@H]2OC(=O)CCc1ccccc1,inactive
7,CCNC(=O)C[C@@H]1N=C(c2ccc(Cl)cc2)c2cc(OC)ccc2-n2c(C)nnc21,inactive
